# According to the supplement of paper PMC8728848:
# This excerpt belongs to a sample that is enriched for the strongest signals.
# B1: Sebin2 (Coprinopsis cinerea), A8PE78 (protein)
# chain: MTTPFYAYCHNVQDDNTWRLGLVFANRSTADEWWRAISEATSSIPITKSITRVTPQYYTHDIRVWNMYNFFVDGNIKSISDKFRGRLFITLEYDRSGRGVSVFPPLHIVDHVSGNWYYIRSKTAPHLFWFYDETRNAIYASKEKRTRFKVSIRNPSPQTPKDAIMINSDDVVIHIKESLYVGVDSYLGHIIPTRAYRTFKFGELEGGAIAGIEVAENAEERCSSTFDGASLYFVGPDSSSPGEPWELV
# Key:
# Assay in all cases: glycan array binding signal (z-score within array); higher = stronger binding
# Conditions in all cases: glycan notation: IUPAC condensed, linker removed
# [1] = target: Fuc(a1-2)Gal(b1-3)GlcNAc(b1-2)Man(a1-3)[Fuc(a1-2)Gal(b1-3)GlcNAc(b1-2)Man(a1-6)]Man(b1-4)GlcNAc(b1-4)GlcNAc
# Outline: (§1)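 Negative Z-scores can be read as non-binding. The Z-score is calculated within each array and then averaged across arrays of one protein sequence at different concentrations or buffers and across linkers. Arrays, 3228 in all, were curated from the Consortium for Functional Glycomics database and kept only where the protein sequence was available.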
# [2] = target: Fuc(a1-2)Gal(b1-3)GlcNAc(b1-3)GalNAc
# Outline: as §1
# [3] = target: Fuc(a1-2)Gal(b1-4)GlcNAc(b1-2)[Fuc(a1-2)Gal(b1-4)GlcNAc(b1-4)]Man(a1-3)[Fuc(a1-2)Gal(b1-4)GlcNAc(b1-2)Man(a1-6)]Man(b1-4)GlcNAc(b1-4)GlcNAc
# Outline: as §1
# [4] = target: Fuc(a1-2)Gal(b1-4)GlcNAc(b1-3)Gal(b1-4)GlcNAc(b1-3)Gal(b1-4)GlcNAc
# Outline: as §1
# [5] = target: Fuc(a1-2)[Gal(a1-3)]Gal(b1-4)GlcNAc(b1-3)[Fuc(a1-2)[Gal(a1-3)]Gal(b1-4)GlcNAc(b1-6)]GalNAc
# Outline: as §1
# [6] = target: Fuc(a1-2)[Gal(a1-3)]Gal(b1-4)[Fuc(a1-3)]GlcNAc
# Outline: as §1
# [7] = target: Fuc(a1-2)[GalNAc(a1-3)]Gal(b1-4)GlcNAc(b1-2)Man(a1-3)[Fuc(a1-2)[GalNAc(a1-3)]Gal(b1-4)GlcNAc(b1-2)Man(a1-6)]Man(b1-4)GlcNAc(b1-4)GlcNAc
# Outline: as §1
# [8] = target: Fuc(a1-3)[Gal(b1-4)]Glc6S
# Outline: as §1
# [9] = target: Fuc(a1-3)[Gal(b1-4)]GlcNAc(b1-3)GalNAc
# Outline: as §1
# Fuc(a1-4)GlcNAc = target: Fuc(a1-4)GlcNAc
# Outline: as §1
# Gal(a1-3)Gal(b1-3)GlcNAc = target: Gal(a1-3)Gal(b1-3)GlcNAc
# Outline: as §1
# [10] = target: Gal(a1-3)Gal(b1-4)[Fuc(a1-3)]GlcNAc
# Outline: as §1
# [11] = target: Gal(b1-3)GalNAc(a1-3)[Fuc(a1-2)]Gal(b1-4)GlcNAc
# Outline: as §1
# [12] = target: Gal(b1-3)GlcNAc(b1-2)Man(a1-3)[GlcNAc(b1-4)][Gal(b1-3)GlcNAc(b1-2)Man(a1-6)]Man(b1-4)GlcNAc(b1-4)GlcNAc
# Outline: as §1
# [13] = target: Gal(b1-3)GlcNAc(b1-2)[Gal(b1-3)GlcNAc(b1-6)]Man(a1-6)[Gal(b1-3)GlcNAc(b1-2)Man(a1-3)]Man(b1-4)GlcNAc(b1-4)GlcNAc
# Outline: as §1
# [14] = target: Gal(b1-3)GlcNAc(b1-3)Gal(b1-3)GlcNAc
# Outline: as §1
# [15] = target: Gal(b1-3)GlcNAc(b1-3)Gal(b1-4)GlcNAc(b1-3)Gal(b1-4)GlcNAc(b1-2)[Gal(b1-3)GlcNAc(b1-3)Gal(b1-4)GlcNAc(b1-3)Gal(b1-4)GlcNAc(b1-6)]Man(a1-6)[Gal(b1-3)GlcNAc(b1-3)Gal(b1-4)GlcNAc(b1-3)Gal(b1-4)GlcNAc(b1-2)Man(a1-3)]Man(b1-4)GlcNAc(b1-4)[Fuc(a1-6)]GlcNAc
# Outline: as §1
# [16] = target: Gal(b1-4)GlcNAc(b1-2)Man(a1-3)[Gal(b1-4)GlcNAc(b1-2)Man(a1-6)]Man(b1-4)GlcNAc(b1-4)GlcNAc
# Outline: as §1
# [17] = target: Gal(b1-4)GlcNAc(b1-3)Gal(b1-4)GlcNAc(b1-3)Gal(b1-4)GlcNAc(b1-2)Man(a1-3)[Gal(b1-4)GlcNAc(b1-3)Gal(b1-4)GlcNAc(b1-3)Gal(b1-4)GlcNAc(b1-2)Man(a1-6)]Man(b1-4)GlcNAc(b1-4)GlcNAc
# Outline: as §1
# [18] = target: Gal(b1-4)GlcNAc(b1-3)Gal(b1-4)GlcNAc(b1-3)Gal(b1-4)GlcNAc(b1-3)Gal(b1-4)GlcNAc(b1-3)Gal(b1-4)GlcNAc(b1-2)[Gal(b1-4)GlcNAc(b1-3)Gal(b1-4)GlcNAc(b1-3)Gal(b1-4)GlcNAc(b1-3)Gal(b1-4)GlcNAc(b1-3)Gal(b1-4)GlcNAc(b1-6)]Man(a1-6)[Gal(b1-4)GlcNAc(b1-3)Gal(b1-4)GlcNAc(b1-3)Gal(b1-4)GlcNAc(b1-3)Gal(b1-4)GlcNAc(b1-3)Gal(b1-4)GlcNAc(b1-2)Man(a1-3)]Man(b1-4)GlcNAc(b1-4)[Fuc(a1-6)]GlcNAc
# Outline: as §1
# Gal3S(b1-4)Glc6S = target: Gal3S(b1-4)Glc6S
# Outline: as §1
# Gal6S(b1-4)Glc = target: Gal6S(b1-4)Glc
# Outline: as §1
# Gal6S(b1-4)GlcNAc = target: Gal6S(b1-4)GlcNAc
# Outline: as §1
# [19] = target: GalNAc(b1-3)Gal(a1-4)Gal(b1-4)GlcNAc
# Outline: as §1
# GalNAc(b1-3)GalNAc = target: GalNAc(b1-3)GalNAc
# Outline: as §1
# [20] = target: GalNAc(b1-4)GlcNAc(b1-2)Man(a1-3)[GalNAc(b1-4)GlcNAc(b1-2)Man(a1-6)]Man(b1-4)GlcNAc(b1-4)GlcNAc
# Outline: as §1
# GalNAc3S(b1-4)GlcNAc3S = target: GalNAc3S(b1-4)GlcNAc3S
# Outline: as §1
# GlcA(b1-6)Gal = target: GlcA(b1-6)Gal
# Outline: as §1
# [21] = target: GlcA3S(b1-3)Gal(b1-4)GlcNAc(b1-3)Gal(b1-4)Glc
# Outline: as §1
# [22] = target: GlcNAc(b1-2)Man(a1-3)[GlcNAc(b1-2)Man(a1-6)]Man(b1-4)GlcNAc(b1-4)[Fuc(a1-6)]GlcNAc
# Outline: as §1
# [23] = target: GlcNAc(b1-2)[GlcNAc(b1-4)]Man(a1-3)[GlcNAc(b1-4)][GlcNAc(b1-2)Man(a1-6)]Man(b1-4)GlcNAc(b1-4)GlcNAc
# Outline: as §1
# GlcNAc(b1-3)Gal(b1-4)Glc = target: GlcNAc(b1-3)Gal(b1-4)Glc
# Outline: as §1
# [24] = target: GlcNAc(b1-3)Gal(b1-4)GlcNAc(b1-6)[Gal(b1-3)]GalNAc
# Outline: as §1
# [25] = target: GlcNAc(b1-4)GlcNAc(b1-4)GlcNAc(b1-4)GlcNAc(b1-4)GlcNAc(b1-4)GlcNAc
# Outline: as §1
# Man(b1-4)GlcNAc = target: Man(b1-4)GlcNAc
# Outline: as §1
# [26] = target: Neu5Ac(a2-3)Gal(b1-3)GalNAc
# Outline: as §1
# Neu5Ac(a2-3)Gal(b1-4)Glc = target: Neu5Ac(a2-3)Gal(b1-4)Glc
# Outline: as §1
# [27] = target: Neu5Ac(a2-3)Gal(b1-4)GlcNAc(b1-3)Gal(b1-3)GlcNAc
# Outline: as §1
# [28] = target: Neu5Ac(a2-3)Gal(b1-4)[Fuc(a1-3)]GlcNAc
# Outline: as §1
# [29] = target: Neu5Ac(a2-6)Gal(b1-4)GlcNAc(b1-3)Gal(b1-4)GlcNAc(b1-2)Man(a1-3)[Neu5Ac(a2-6)Gal(b1-4)GlcNAc(b1-3)Gal(b1-4)GlcNAc(b1-2)Man(a1-6)]GalNAc
# Outline: as §1
# [30] = target: Neu5Ac(a2-8)Neu5Ac(a2-8)Neu5Ac
# Outline: as §1
# [31] = target: Neu5Ac(a2-8)Neu5Gc(a2-3)Gal(b1-4)GlcNAc
# Outline: as §1
# Neu5Gc(a2-6)GalNAc = target: Neu5Gc(a2-6)GalNAc
# Outline: as §1
binder,measurement,setting,value
B1,glycan array binding signal (z-score),[1],0.911
same,glycan array binding signal (z-score),[2],-0.146
same,glycan array binding signal (z-score),[3],0.019
same,glycan array binding signal (z-score),[4],-0.116
same,glycan array binding signal (z-score),[5],4.59
same,glycan array binding signal (z-score),[6],-0.033
same,glycan array binding signal (z-score),[7],0.273
same,glycan array binding signal (z-score),[8],1.49
same,glycan array binding signal (z-score),[9],0.281
same,glycan array binding signal (z-score),Fuc(a1-4)GlcNAc,4.58
same,glycan array binding signal (z-score),Gal(a1-3)Gal(b1-3)GlcNAc,1.62
same,glycan array binding signal (z-score),[10],-0.524
same,glycan array binding signal (z-score),[11],-0.521
same,glycan array binding signal (z-score),[12],-0.222
same,glycan array binding signal (z-score),[13],1.02
same,glycan array binding signal (z-score),[14],-0.397
same,glycan array binding signal (z-score),[15],0.29
same,glycan array binding signal (z-score),[16],0.112
same,glycan array binding signal (z-score),[17],-0.131
same,glycan array binding signal (z-score),[18],0.421
same,glycan array binding signal (z-score),Gal3S(b1-4)Glc6S,0.515
same,glycan array binding signal (z-score),Gal6S(b1-4)Glc,-0.355
same,glycan array binding signal (z-score),Gal6S(b1-4)GlcNAc,-0.138
same,glycan array binding signal (z-score),[19],-0.059
same,glycan array binding signal (z-score),GalNAc(b1-3)GalNAc,-0.129
same,glycan array binding signal (z-score),[20],-0.25
same,glycan array binding signal (z-score),GalNAc3S(b1-4)GlcNAc3S,0.462
same,glycan array binding signal (z-score),GlcA(b1-6)Gal,1.12
same,glycan array binding signal (z-score),[21],1.64
same,glycan array binding signal (z-score),[22],-0.213
same,glycan array binding signal (z-score),[23],2.76
same,glycan array binding signal (z-score),GlcNAc(b1-3)Gal(b1-4)Glc,-0.04
same,glycan array binding signal (z-score),[24],-0.253
same,glycan array binding signal (z-score),[25],-0.328
same,glycan array binding signal (z-score),Man(b1-4)GlcNAc,-0.209
same,glycan array binding signal (z-score),[26],6.35
same,glycan array binding signal (z-score),Neu5Ac(a2-3)Gal(b1-4)Glc,8.35
same,glycan array binding signal (z-score),[27],0.2
same,glycan array binding signal (z-score),[28],-0.437
same,glycan array binding signal (z-score),[29],-0.35
same,glycan array binding signal (z-score),[30],0.72
same,glycan array binding signal (z-score),[31],-0.304
same,glycan array binding signal (z-score),Neu5Gc(a2-6)GalNAc,-0.242
